“And” between values parts separate entries of the source, which are not always exact repeats. Identical values can stand only once. The whole screen tested about 1,000 compounds, of which about 250 (25%) were called active. About 31% were inconclusive and are not listed. These entries were drawn from the full list. Results with a measured potency or affinity are listed apart. Values without a mark were called inactive. The rule behind the calls is not given here.

The source of these data is PubChem BioAssay AID1259420 (Broad Institute, 2018).

The nature of the assay: T. gondii intracellular growth, IFN-gamma absent, dose response, cell-based (AID 1259420).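 Note: host cells were HeLa; final incubation lasted 72 hours.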 To be noted: Toxoplasma gondii growth in host cells, no IFN-gamma.

Regarding `COc1ccc(CN2CCC3(CC(n4cnnc4)CO3)C2)cc1` (stereo unspecified), the max activity (at 19.5 µM unless noted) is 41.3%.
For `O=C(Cc1cccnc1)N1CC(=O)N2[C@H](CO)[C@H](c3ccc(C#CC4CCCCC4)cc3)[C@@H]2C1`, the max activity reads like this: (at 10 µM) -8.18%; (at 19.5 µM) 7.75%.
`O=C(CC(F)(F)F)N1C[C@@H]2[C@H](c3ccccc31)[C@H](CO)N2CC1CCOCC1`: the max activity (at 19.5 µM unless noted) is -6.58% [at 5 µM].
Same read-out and setting: the result for `CN(C)C(=O)c1ccc(-c2ccc([C@H]3[C@H](CO)N4C(=O)CN(C(=O)CC5CC5)C[C@@H]34)cc2)cc1` reads -9.43% [at 0.3 µM]; that for `O=C(C1CCCCC1)N1[C@H](CO)[C@@H]2c3ccccc3N(S(=O)(=O)c3ccccc3)C[C@@H]21`, 10.6% [at 5 µM]; that for `CN(C)C(=O)c1cccc(-c2ccc(C3[C@H]4CNC[C@@H]3N4Cc3ccccc3C(F)(F)F)cc2)c1` (stereo partly specified), -11.4%.
Regarding `COc1ccc(C#Cc2ccc3c(c2)[C@H]2[C@H](CCN2C(=O)c2cnccn2)[C@H](CO)N3)cc1`, the max activity (at 19.5 µM unless noted) was 21.9%.
Regarding `COCC(=O)N1CC(=O)N2[C@H](CO)[C@@H](c3ccc(-c4ccncc4)cc3)[C@H]2C1`, for the setting “at 19.5 µM unless noted”, the max activity is 9.86% [at 2.6 µM].
Turning to `CC(C)c1ccc(C(=O)N=C(N)N)cc1S(C)(=O)=O`, the max activity (at 19.5 µM unless noted) was -6.61% [at 10 µM].
Take `O=C1CNC[C@H]2[C@@H](c3ccc(C#Cc4cccnc4)cc3)[C@@H](CO)N12`: the max activity (at 19.5 µM unless noted) is -4.61% [at 1.2 µM].
Still for that read-out and setting: the result for `NCCCCCCNS(=O)(=O)c1ccc2c(Cl)cccc2c1` reads -5.19% [at 10 µM]; that for `NC(=O)CN1CCOCCOCCN(CC(N)=O)CCOCC1`, 5.9% [at 5 µM].
On to `COCCN(CCOC)C(=O)c1cc2c(c3ccccc3n2CC2CC2)n1-c1ncccn1`, for which, under “at 19.5 µM unless noted”, the max activity is 18%.
Still for that read-out and setting: then `CN(C)S(=O)(=O)N1C[C@@H]2CN(Cc3ccoc3)CCO[C@H]2C1`, with -18.6%; and `COC[C@H]1CN(C)C[C@]12CCN(C(=O)c1cc3ccccc3s1)C2`, with 11.6%.
With `CCN1[C@@H]2CCN(C(=O)CC3CC3)CC[C@@H]2Oc2ccccc2S1(=O)=O`, the max activity (at 19.5 µM unless noted) was 19.2% [at 1.2 µM].
Consider `O=S1(=O)c2ccccc2OCC2(CCN(Cc3ccccc3)CC2)CN1CC1CC1`, for which the max activity (at 19.5 µM unless noted) was 19.2%.
Take `O=C(NCc1cncc2c1CCN(Cc1cccc(F)c1)C2)C1CC1`: the max activity is, setting by setting: (at 5 µM) 9.94%; (at 19.5 µM) 14%.
As for `CC(=O)N1CCN(C(C)C)C(c2nnc3ccc(C(=O)N4CCCC4)cn23)C1` (stereo unspecified), for the setting “at 19.5 µM unless noted”, the max activity was -12.1% [at 10 µM].
Consider `Cc1cccc(S(=O)(=O)N2CC[C@@H]3[C@@H](CO)Nc4ccc(-c5ccccc5F)cc4[C@@H]32)c1`, for which the max activity (at 19.5 µM unless noted) is -19% [at 0.6 µM].
Take `COc1ccccc1-c1ccc2c(c1)[C@H]1[C@H](CCN1Cc1ccccc1F)[C@@H](CO)N2`: the max activity (at 19.5 µM unless noted) is 20.2%.
Turning to `COc1ccccc1-c1ccc2c(c1)[C@H]1[C@H](CCN1S(=O)(=O)c1ccc(C)cc1)[C@@H](CO)N2`, under “at 19.5 µM unless noted”, the max activity was 21.4%.
For the compound `CCC(=O)N1CC[C@@H]2[C@H]1c1cc(C#Cc3ccccc3F)ccc1N[C@@H]2CO`, the max activity (at 19.5 µM unless noted) was -12.6%.
The same measure, in the same setting: the result for `O=S(=O)(c1cccc(F)c1)N1CC[C@@H]2[C@H]1c1cc(Br)ccc1N[C@@H]2CO` reads 7.04%; that for `COC[C@]12CCC[C@@H]1CN(S(=O)(=O)c1cccc(OC)c1)C2`, 17.2%; that for `CN(C)CCN1CCC2(CCCN(C(=O)C3CCOC3)C2)C1=O` (stereo unspecified), 31.3%.
The same measure, in the same setting: then `COCC1CN(C(=O)c2ccccc2F)Cc2cnn(CC3CC3)c21` (stereo unspecified), with -15.3% [at 10 µM].
Consider `Cc1ccccc1-c1ccc([C@@H]2[C@@H](CO)N3C(=O)CN(C(=O)c4ccncc4)C[C@@H]23)cc1`, for which the max activity (at 19.5 µM unless noted) was 15% [at 0.16 µM].
Same read-out and setting: then `COc1ccccc1S(=O)(=O)N1CC[C@H]2[C@H](CO)Nc3ccc(-c4ccc(C#N)cc4)cc3[C@H]21`, with 19% [at 21 µM].
For the compound `c1cc(-c2nccn2CCn2ccnc2)ccn1`, the max activity (at 19.5 µM unless noted) was 7.6% [at 0.16 µM].
The same measure, in the same setting: the result for `O=C(Nc1ccccc1)c1ncn2c1CN(CC1CC1)S(=O)(=O)c1ccccc1-2` reads -5.31% [at 1.2 µM]; that for `O=C(NCc1ccccc1)c1cc(-c2cnc(N3CCCC3)nc2)cn1CC1CC1`, -17.4% [at 10 µM].
On the same count and under the same terms, the result for `COc1ccccc1C#Cc1ccc([C@H]2[C@@H](CO)N3CCCCN(C(=O)C4CCC4)C[C@H]23)cc1` reads 11% [at 0.16 µM]; that for `CN(C)CCOCC12CCCOC1CCN(C(=O)c1cccn1C)C2` (stereo unspecified), -18.9% [at 5 µM]; that for `CC(C)COC1CC2(CCN(C(=O)c3cccn3C)CC2)C1`, 9.82% [at 0.3 µM].
Still for that read-out and setting: then `CC(C)C#Cc1ccc([C@@H]2[C@@H](CO)N3C(=O)CN(C(=O)NC4CCCC4)C[C@H]23)cc1`, with -5.34%.
Turning to `COCC(=O)N1CC(=O)N2[C@H](CO)[C@H](c3ccc(C#CC4CC4)cc3)[C@@H]2C1`, the max activity (at 19.5 µM unless noted) is -9.08% [at 5 µM].
Still for that read-out and setting: the result for `COc1ccc(-c2ccc([C@@H]3[C@@H](CO)N4C(=O)CN(C(=O)C5CC5)C[C@@H]34)cc2)cc1` reads 19.5% [at 21 µM]; that for `CN1CCCN(CC2(O)CCNC2)CC1` (stereo unspecified), 11.3% [at 0.08 µM]; that for `Cc1cccc(-c2ccc([C@H]3[C@H]4CN(C(=O)c5ccc6c(c5)OCO6)CC(=O)N4[C@H]3CO)cc2)c1`, 11.6%.
Same read-out and setting: then `COc1ccc(-c2ccc3c(c2)[C@H]2[C@H](CCN2C(=O)Nc2ccccc2OC)[C@H](CO)N3C)cc1`, with -12.3% [at 0.6 µM].
With `Cc1cccc(-c2ccc([C@@H]3[C@@H](CO)N4C(=O)CN(C(=O)c5ccc6c(c5)OCO6)C[C@H]34)cc2)c1`, the max activity (at 19.5 µM unless noted) was -5.13% [at 0.3 µM].
On the same count and under the same terms, the result for `CN1c2ccc(C3=CCCCC3)cc2[C@@H]2[C@@H](CCN2C(=O)C2CCOCC2)[C@H]1CO` reads -17.2% [at 5 µM].
With `N#Cc1ccc(-c2ccc3c(c2)[C@@H]2[C@@H](CCN2C(=O)C2CCCCC2)[C@@H](CO)N3)cc1`, under “at 19.5 µM unless noted”, the max activity is 24.3%.
`N#Cc1ccc(-c2ccc3c(c2)[C@H]2[C@H](CCN2C(=O)C2CCCCC2)[C@@H](CO)N3)cc1`: the max activity (at 19.5 µM unless noted) was -26.1% [at 5 µM].
On the same count and under the same terms, the result for `CCc1cnc(N2CCc3cc(C(=O)NCC4CC4)c(N(C)C)nc3CC2)nc1` reads 11.8% [at 0.6 µM]; that for `CO[C@@H]1CCN(S(=O)(=O)N(C)C)C[C@@H]1Cc1cccc(C)c1`, -8.52% [at 10 µM].
On to `CCCCOCCOCCOCc1cc2c(cc1CCC)OCO2`, for which the max activity (at 19.5 µM unless noted) was -10.5% [at 10 µM].
Still for that read-out and setting: then `Cc1nc(N2CCCC2)nc2c1CCN(C(=O)c1ccoc1C)CC2`, with -19.1% [at 10 µM]; and `Cc1cc2nc(CN3CCCC(CCc4ccc(F)cc4F)C3)cc(=O)n2[nH]1` (stereo unspecified), with 5.72%.
The same measure, in the same setting: the result for `Cc1ccc(-c2ccc([C@H]3[C@H]4CN(C(=O)NC(C)C)CC(=O)N4[C@H]3CO)cc2)cc1` reads -10.6% [at 0.6 µM]; that for `O=C(c1cnccn1)N1CC(=O)N2[C@H](C1)[C@@H](c1ccc(-c3cccc(F)c3)cc1)[C@@H]2CO`, 25.6%; that for `O=C(Nc1ccc(F)cc1)N1CC(=O)N2[C@H](CO)[C@@H](c3ccc(-c4cccc(F)c4)cc3)[C@H]2C1`, 13.4%.
Same read-out and setting: then `O=C(Nc1ccc(F)cc1)N1CC(=O)N2[C@H](CO)[C@@H](c3ccc(-c4cccc(F)c4)cc3)[C@@H]2C1`, with -6.88%; and `C/C=C/c1ccc([C@H]2[C@@H](CO)N3C(=O)CN(C(=O)Nc4ccc(F)cc4)C[C@@H]23)cc1`, with -13% [at 0.16 µM].
Consider `O=C(c1cnccn1)N1CC(=O)N2[C@H](C1)[C@H](c1ccc(-c3cccc(F)c3)cc1)[C@@H]2CO`, for which the max activity (at 19.5 µM unless noted) was -9.23% [at 0.16 µM].
Still for that read-out and setting: the result for `O=C(c1cnccn1)N1CC(=O)N2[C@H](CO)[C@H](c3ccc(-c4cccc(F)c4)cc3)[C@@H]2C1` reads -10.6% [at 0.3 µM]; that for `O=C(c1cnccn1)N1CC(=O)N2[C@H](CO)[C@H](c3ccc(-c4cccc(F)c4)cc3)[C@H]2C1`, 15.4% and 19.8%; that for `CC1CCCCN1C(=O)c1ccnn1-c1ccc2ccc(-c3ccccc3)cn12` (stereo unspecified), -6.05% [at 5 µM].
For the compound `CC(=O)O[C@@H]1CC2C(C)(CC[C@H](O)C2(C)C)C2CC[C@]3(C)C(=CC(=O)O[C@H]3c3ccoc3)C21C` (stereo partly specified), the max activity (at 19.5 µM unless noted) is -5.91% [at 10 µM].
Turning to `CC(C)n1cnc2c(NCC3CC3)nc(C3CCN(C(=O)c4cccc(F)c4F)CC3)cc21`, under “at 19.5 µM unless noted”, the max activity was 5.98% [at 1.2 µM].
In the case of `Cc1ccccc1-c1ccc(C2[C@@H]3CN(Cc4cocn4)C[C@H]2N3)cc1` (stereo partly specified), the max activity (at 19.5 µM unless noted) is 20.2%.
In the case of `COCC1COCCC12CCN(C(=O)c1ccc(C)nc1)CC2` (stereo unspecified), the max activity (at 19.5 µM unless noted) was 6.91% [at 2.6 µM].
Same read-out and setting: the result for `CCCN(C/C=C/I)C1CCc2cccc(O)c2C1` (stereo unspecified) reads 15.1%; that for `CC(C)NC(=O)N1CC(=O)N2[C@@H](CO)[C@H](c3ccc(/C=C/c4ccccc4)cc3)[C@@H]2C1`, -13.4% [at 0.16 µM]; that for `O=C(C1CCOCC1)N1CC(=O)N2[C@H](C1)[C@H](c1ccc(/C=C/c3ccccc3)cc1)[C@@H]2CO`, -15.6% [at 2.6 µM].
Turning to `CC1=NN(C2CCS(=O)(=O)C2)C(=O)C1(Sc1ccccc1)Sc1ccccc1` (stereo unspecified), the max activity (at 19.5 µM unless noted) was 14.4% [at 10 µM].
Still for that read-out and setting: then `CC(C)C#Cc1ccc([C@@H]2[C@@H](CO)N(C(=O)c3cccc(F)c3)[C@H]2C#N)cc1`, with -12.4% [at 10 µM]; and `CC(C)CC#Cc1ccc([C@H]2[C@@H](CO)N3C(=O)CN(C(=O)c4cccc(F)c4)C[C@@H]23)cc1`, with 25.4%.
